Screens: PubChem BioAssay, National Center for Advancing Translational Sciences (NCATS)
ASM inhibitor: blocks human secretory acid sphingomyelinase; placental ASM, HMU-PC fluorogenic substrate, 60 min; Potency, µM (titrated, usually from 57.5 µM), without a hit: at the top dose activity change, negative = inhibition, usual class: inhibitors; actives 0.006% (n = 340,000); AID 504937; also: potency is read from the fitted curve at half-maximal effect
Target sequence (P17405 47-631 limits assumed): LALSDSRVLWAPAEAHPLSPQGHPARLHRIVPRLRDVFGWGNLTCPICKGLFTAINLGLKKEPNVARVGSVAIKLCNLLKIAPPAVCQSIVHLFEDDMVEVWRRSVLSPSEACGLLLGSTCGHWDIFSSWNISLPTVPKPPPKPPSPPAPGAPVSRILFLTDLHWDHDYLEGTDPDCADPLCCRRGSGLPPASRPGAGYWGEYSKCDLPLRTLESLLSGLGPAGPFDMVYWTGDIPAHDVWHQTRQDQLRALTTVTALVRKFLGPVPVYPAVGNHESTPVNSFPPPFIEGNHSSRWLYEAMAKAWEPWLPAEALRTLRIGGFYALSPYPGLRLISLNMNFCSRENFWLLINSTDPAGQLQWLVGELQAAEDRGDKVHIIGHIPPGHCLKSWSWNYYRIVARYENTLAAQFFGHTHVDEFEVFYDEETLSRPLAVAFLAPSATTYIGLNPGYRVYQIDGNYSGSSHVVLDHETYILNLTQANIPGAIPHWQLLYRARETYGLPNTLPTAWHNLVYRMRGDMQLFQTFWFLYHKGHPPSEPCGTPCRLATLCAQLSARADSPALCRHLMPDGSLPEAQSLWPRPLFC
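Human placenta-derived ASM preincubated with compound 10 min at room temperature, then reacted with 9 uM (final) fluorogenic HMU-PC substrate for 60 min at 37 C. Stop solution raises pH to 10; fluorescence read at Ex 386/Em 447 nm.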
TDP1 cell noCPT: qHTS for Inhibitors of human tyrosyl-DNA phosphodiesterase 1 (TDP1): qHTS in cells in absence of CPT. DT40 Tdp1-/- hTDP1 cells, no CPT, ATP luminescence, 48 h. Potency, µM (doses to about 46.2 µM), for inactives: at the top dose activity change, negative = growth inhibition, hits mostly inhibitors. actives 15% (n = 420,000). AID 686978, 2013; also: potency is read from the fitted curve at half-maximal effect; % is scaled to controls: 0 for no effect and ±100 for the full control effect; nearly all actives have a fitted effect of over 55% in size
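Chicken DT40 Tdp1-/- cells stably complemented with human TDP1 were seeded at 400 cells/well with DMSO in place of 20 nM camptothecin. After compound pinning, cells grew at least 48 hr at 37 °C; viability read by CellTiter-Glo luminescence.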
IL1B secr inh: blocks inflammasome-driven IL-1 beta release | activity change, % at 57.5 µM | THP-1 LPS/ATP IL-1B secretion, AlphaLISA, 16 h; stronger effect = lower value | AID 743279 | actives 4.7% (n = 360,000); in the data active = activity change below about -50%; inconclusive = mostly about -30% to -49%; also: % is scaled to controls: 0 for no effect and ±100 for the full control effect
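THP-1 cells pretreated 1 hr with compounds (up to 57.5 uM final), then stimulated with LPS (250 ng/mL final) plus ATP (1.25 mM final); secreted IL-1B measured by AlphaLISA after 16 hr, decreased signal indicating inhibition.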
TGFb SMAD3 inh: inhibitors of TGF-b signaling | HepG2 CAGA-GFP TGF-b/SMAD3 reporter, GFP fluorescence, 18 h; TGF-beta stimulated, 500 pg/mL final | Potency, µM (highest dose often 46.1 µM), inactives show at the highest dose activity, negative = inhibition, most hits filed as inhibitors | actives 1.2% (n = 410,000) | AID 588855; also: potency is read from the fitted curve at half-maximal effect; % is scaled to controls: 0 for no effect and ±100 for the full control effect; nearly all actives have a fitted effect of over 65% in size
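Per well, imaged GFP fluorescence of HEPG2 CAGA-GFP cells gives the signal; cells get compound, then TGF-beta (500 pg/mL final), 18 h at 37 degrees C; %Activity versus -TGF-beta and +DMSO controls.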
TDP1 cell CPT: growth inhibition of DT40 Tdp1-/-;hTDP1 cells with camptothecin (screen for TDP1 inhibitors). Potency, µM (titrated, usually from 46.2 µM), for inactives: at the highest dose activity change, negative = growth inhibition, most hits filed as inhibitors. actives 12% (n = 420,000). chicken DT40 Tdp1-/-;hTDP1 cells + 20 nM CPT, ATP luminescence, 48 h; also: potency is read from the fitted curve at half-maximal effect; % is scaled to controls: 0 for no effect and ±100 for the full control effect; nearly all actives have a fitted effect of over 55% in size
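Chicken DT40 Tdp1-/- cells complemented with human TDP1, 400 cells/well, exposed to compounds plus 20 nM camptothecin for at least 48 h at 37 C; viability read as ATP content by CellTiter-Glo luminescence.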
HepG2 tox: counter-screen for TGF-b inhibitors: cytotoxicity in HepG2 cells | AID 588856 | actives 0.76% (n = 410,000) | HepG2 CAGA-GFP viability, ATP luminescence, 18 h | Potency, µM (top dose mostly 46.1 µM), for inactives: top-dose activity change, negative = cytotoxicity, most hits filed as cytotoxic; also: potency is read from the fitted curve at half-maximal effect
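CellTiter-Glo luminescence gave cytotoxicity after 18 hours at 37 degrees C. The cells were HepG2 CAGA-GFP in 1% FBS DMEM, stimulated with 500 pg/mL TGF-beta after compound addition. %Activity was normalised to no-cell wells (complete cell-killing) and DMSO (no toxicity), and curves were fitted and classified.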
An asterisk follows results filed as active; i = inactive; u = inconclusive; x = no result given; [ ] = remark or other dose. A selection: hits, their analogues and other compounds. The true share with any hit is near 19%. Unless noted, calls follow the shape of the dose curve; as a rule, active = well fitted curve in the direction sought with a large enough effect; inconclusive = small, poorly fitted or top-dose-only effect, or another doubt; inactive = no such curve, though single readings can be large; an effect the other way counts as inactive or inconclusive.

SMILES	ASM inhibitor	TDP1 cell noCPT	IL1B secr inh	TGFb SMAD3 inh	TDP1 cell CPT	HepG2 tox
COc1ccccc1/C=C/C(=O)c1ccccc1	-1%	13µM*	-18	u	u	-57%
Cc1ccc(-n2ncc(-c3n[nH]c(=S)o3)c2N)cc1C	x	u	23	10%	-7%	6%
O=C1CCCC(=O)N1c1ccc(O)cc1	3%	5%	2	-7%	-7%	-8%
CN(C(=O)COC(=O)c1cnc(Cl)c(Cl)c1)C1CCCCC1	4%	-26%	-96*	18%	-28%	-3%
O=C(c1ccccc1)N1N=C(C(F)(F)F)CC1(O)c1ccc(F)cc1 (stereo unspecified)	-5%	u	-4	-6%	u	-3%
C/C(=N\NC(=S)NC(C)C)c1ccc(-n2ccnc2)cc1	0%	4.1µM*	-17	-26%	3.3µM*	1%
COCCn1c(=S)[nH]c2cc(C(=O)N3CCN(C4CCCCC4)CC3)ccc2c1=O	x	u	24	-21%	u	-32%
Cc1cccc(-c2nc(SCc3cc(=O)c4c(C)cc(C)cc4[nH]3)n[nH]2)c1	x	u	x	u	u	-93%
COc1ccc(Br)cc1-c1nc2c(c(=O)[nH]c(=O)n2Cc2ccccc2)n1C	-1%	u	33	2%	8%	2%
COc1cc2c(cc1OC)C1C(=O)c3c(O)cc4c(c3OC1CO2)C=CC(C)(C)O4 (stereo unspecified)	x	0.41µM*	x	x	0.65µM*	x
Cc1nnc(NC(=O)CSc2ncnc3c2cnn3-c2ccccc2C)s1	0%	-16%	0	0%	4%	3%
CC1=N/C(=C\c2ccc([N+](=O)[O-])cc2)C(=O)N1c1cc(Cl)ccc1C	2%	9.2µM*	-18	-9%	10µM*	8%
CCOC(=O)c1cc(S(=O)(=O)N2CCN(c3ccc(F)cc3)CC2)[nH]n1	x	18µM*	x	-5%	16µM*	-19%
C[C@@H](C(=O)NC1CCCCC1)N1C(=O)N2CCc3c([nH]c4ccccc34)[C@@]2(C)C1=O	-2%	u	6	-18%	u	-29%
O=C(CSc1ccc(F)cc1)Nc1ccc(N2CCOCC2)c(Cl)c1	-4%	u	0	-9%	-29%	0%
Cc1ncc(CO)c(/C=N/Nc2ccc(C(F)(F)F)cn2)c1O	i	3.7µM*	63	0%	4.1µM*	-16%
CC(C)(C)n1ncc2c(=O)n(Cc3ccc(Cl)c(OC(F)(F)F)c3)cnc21	x	x	x	u	x	-21%
CCC(=O)Nc1ccccc1Oc1ccccc1	3%	u	50	4%	-3%	-17%
O=C(OCc1ccccc1)N1CCC2CC1c1ccc(Cl)cc12 (stereo unspecified)	x	u	48	-2%	-10%	-23%
O=C1c2ccccc2NC(c2ccc(-c3ccccc3F)o2)N1O (stereo unspecified)	4%	x	x	u	x	-24%
CCC(C)NC(=O)C1CCN(S(=O)(=O)c2ccc3c(ccn3CC)c2)CC1 (stereo unspecified)	x	-18%	x	8%	-11%	7%
Cc1ccc(NC(=O)COC(=O)Cc2ccc(Br)cc2)cc1S(=O)(=O)N1CCOCC1	-16%	-12%	-8	7%	-1%	-5%
COC(=O)COc1ccc(/C=N/NS(=O)(=O)c2ccccc2)cc1	5%	-13%	-92*	-11%	1%	-18%
CCc1ccccc1NC(=O)CN1CCN(CC(=O)Nc2ccc(-c3ccccc3)cc2)CC1	1%	16µM*	-3	18%	u	2%
O=c1cc(O)c2ccccc2n1Cc1ccccc1Cl	-2%	1%	19	1%	-8%	2%
SMILES	ASM inhibitor	TDP1 cell noCPT	IL1B secr inh	TGFb SMAD3 inh	TDP1 cell CPT	HepG2 tox
Cc1cccc2cc3ccccc3nc12	118%	u	1	13%	u	5%
S=C(c1ccc(OCc2ccccc2)cc1)N1CCCC1	6%	u	-5	u	18µM*	-32%
COc1ccc(OCCOC(=O)C(C)NS(=O)(=O)c2ccc(NC(C)=O)cc2)cc1 (stereo unspecified)	4%	u	-77*	-2%	-15%	-31%
Cc1ccc(NC(=O)N2CC3CCCN3c3ccccc32)cc1Cl (stereo unspecified)	x	16µM*	x	-9%	u	-37%
O=C(Cn1c(-c2cccs2)cc2ccccc21)N1CCN(c2ccccc2F)CC1	x	u	x	-23%	u	-20%
O=S(=O)(Nc1cc(F)ccc1F)c1ccc2[nH]c3c(c2c1)CCCCC3	x	u	x	u	u	11µM*
CCC(C(=O)Nc1cccc(C#N)c1)n1c(=O)c(-c2ccccc2NC(C)=O)nc2ccccc21 (stereo unspecified)	x	13µM*	x	u	23µM*	-9%
COC1=C(Nc2ccc(OC)cc2)C(=O)C(OC)=C(Nc2ccc(OC)cc2)C1=O	1%	-12%	-14	9%	6%	3%
COc1ccc(NC(=O)Cn2c(SCc3ccc(C)cc3)nc3cccnc32)c(OC)c1	x	u	x	u	15µM*	-26%
CCOc1ccccc1OCc1nn2c(COc3ccccc3)nnc2s1	-19%	13µM*	-5	24%	16µM*	-4%
COc1ccc(-c2csc(NC(=O)C3CC(=O)N(Cc4ccccc4)C3)n2)cc1OC (stereo unspecified)	x	u	-59*	0%	u	-2%
CCN(CC)S(=O)(=O)c1cc(NC(=O)C(C)N2CCN(c3ccccn3)CC2)ccc1C (stereo unspecified)	4%	15µM*	-1	-16%	18µM*	-18%
O=C(NNS(=O)(=O)c1ccc([N+](=O)[O-])cc1)c1ccccc1	0%	3%	-3	-3%	-4%	7%
O=C(c1cc(-c2cccnc2)nc2ccc(Cl)cc12)N1CCN(S(=O)(=O)c2cccs2)CC1	5%	16µM*	i	-11%	u	0%
CNC(=S)N(Cc1ccc(OC)cc1)Cc1cc2cc(C)ccc2[nH]c1=O	-10%	-3%	8	14%	6%	9%
